Reference: the supplement of paper PMC10849652
The full data set covers some 7,900 targets. This sample favours those with a hit. About 0.6% of all pairs of compound and target were hits. Values without a mark were called inactive.

Key:
Assay in all cases: log2 fold change, soluble protein after heating vs DMSO (PISA); higher = thermal stabilisation; K562 cells, 10 uM, 30 min; active = over 0.2 and 3.5 SD of the protein, either way, in both replicates (recomputed)
[1] = compound: COC1=CC=C(C=C1)CN2C=CC3=C2C=C(C=C3)C(=O)NO
How it was run: (§1)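 Values are thermal stability changes relative to control samples and are taken from duplicates. They are stated as log2 fold changes. Before quantification by TMTpro 16plex LC-MS/MS with equalised channel sums, K562 cells at 2×10^6 cells/mL were treated with 10 μM compound for 30 min, heated in aliquots for 3 min across 48°C-58°C, pooled, extracted in PBS with 0.5% NP-40 at 4°C, and centrifuged at 21,000xg for 90 min to give the soluble supernatant.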

filanesib = compound: CON(C)C(=O)N1N=C(c2cc(F)ccc2F)S[C@@]1(CCCN)c1ccccc1 [filanesib]
How it was run: as §1

zotarolimus = compound: CO[C@H]1C[C@@H]2CC[C@@H](C)[C@@](O)(O2)C(=O)C(=O)N2CCCC[C@H]2C(=O)O[C@H]([C@H](C)C[C@@H]2CC[C@H](n3cnnn3)[C@H](OC)C2)CC(=O)[C@H](C)/C=C(\C)[C@@H](O)[C@@H](OC)C(=O)[C@H](C)C[C@H](C)/C=C/C=C/C=C/1C [zotarolimus]
How it was run: as §1

idasanutlin = compound: COc1cc(C(=O)O)ccc1NC(=O)[C@@H]1N[C@@H](CC(C)(C)C)[C@](C#N)(c2ccc(Cl)cc2F)[C@H]1c1cccc(Cl)c1F [idasanutlin]
How it was run: as §1

alisertib = compound: COc1cc(Nc2ncc3c(n2)-c2ccc(Cl)cc2C(c2c(F)cccc2OC)=NC3)ccc1C(=O)O [alisertib]
How it was run: as §1

[2] = compound: COc1cc2nc(-c3cc(F)ccc3O)nc(N[C@@H]3CNC[C@H]3C(C)(C)O)c2cc1OC
How it was run: as §1

gefitinib = compound: COc1cc2ncnc(Nc3ccc(F)c(Cl)c3)c2cc1OCCCN1CCOCC1 [gefitinib]
How it was run: as §1

[3] = compound: COc1cccc2cc(-c3nc([C@H]4CC[C@H](C(=O)O)CC4)n4ncnc(N)c34)[nH]c12
How it was run: as §1

lapatinib = compound: CS(=O)(=O)CCNCc1ccc(-c2ccc3ncnc(Nc4ccc(OCc5cccc(F)c5)c(Cl)c4)c3c2)o1 [lapatinib]
How it was run: as §1

pictilisib = compound: CS(=O)(=O)N1CCN(Cc2cc3nc(-c4cccc5[nH]ncc45)nc(N4CCOCC4)c3s2)CC1 [pictilisib]
How it was run: as §1

Sequence of UniProt Q7L1Q6 (Q7L1Q6 whole entry, looked up): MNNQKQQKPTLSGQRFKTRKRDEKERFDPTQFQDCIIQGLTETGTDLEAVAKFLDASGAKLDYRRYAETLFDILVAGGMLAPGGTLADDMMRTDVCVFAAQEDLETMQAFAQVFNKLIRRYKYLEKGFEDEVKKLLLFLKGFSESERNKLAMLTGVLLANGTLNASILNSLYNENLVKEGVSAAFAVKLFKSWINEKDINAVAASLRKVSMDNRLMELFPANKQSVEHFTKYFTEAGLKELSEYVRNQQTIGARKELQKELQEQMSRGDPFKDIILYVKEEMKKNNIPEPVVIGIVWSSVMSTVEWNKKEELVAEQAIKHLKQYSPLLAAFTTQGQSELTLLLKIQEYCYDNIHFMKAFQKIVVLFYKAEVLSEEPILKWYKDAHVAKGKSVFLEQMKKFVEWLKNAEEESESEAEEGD
Sequence of UniProt Q8WUW1 (Q8WUW1 whole entry, looked up): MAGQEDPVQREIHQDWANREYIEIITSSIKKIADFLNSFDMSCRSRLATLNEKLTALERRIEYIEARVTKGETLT
Sequence of UniProt Q9Y673 (Q9Y673 whole entry, looked up): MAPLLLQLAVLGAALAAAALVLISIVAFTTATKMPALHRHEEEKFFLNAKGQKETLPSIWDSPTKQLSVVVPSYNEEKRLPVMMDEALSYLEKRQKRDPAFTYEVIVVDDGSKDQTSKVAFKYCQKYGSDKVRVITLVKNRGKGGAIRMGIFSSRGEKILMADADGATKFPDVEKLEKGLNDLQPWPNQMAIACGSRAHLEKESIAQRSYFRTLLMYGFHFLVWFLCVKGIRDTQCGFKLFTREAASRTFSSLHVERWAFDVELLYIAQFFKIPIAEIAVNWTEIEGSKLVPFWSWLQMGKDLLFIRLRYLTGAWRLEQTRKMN
Sequence of UniProt Q9UQB8 (Q9UQB8 whole entry, looked up): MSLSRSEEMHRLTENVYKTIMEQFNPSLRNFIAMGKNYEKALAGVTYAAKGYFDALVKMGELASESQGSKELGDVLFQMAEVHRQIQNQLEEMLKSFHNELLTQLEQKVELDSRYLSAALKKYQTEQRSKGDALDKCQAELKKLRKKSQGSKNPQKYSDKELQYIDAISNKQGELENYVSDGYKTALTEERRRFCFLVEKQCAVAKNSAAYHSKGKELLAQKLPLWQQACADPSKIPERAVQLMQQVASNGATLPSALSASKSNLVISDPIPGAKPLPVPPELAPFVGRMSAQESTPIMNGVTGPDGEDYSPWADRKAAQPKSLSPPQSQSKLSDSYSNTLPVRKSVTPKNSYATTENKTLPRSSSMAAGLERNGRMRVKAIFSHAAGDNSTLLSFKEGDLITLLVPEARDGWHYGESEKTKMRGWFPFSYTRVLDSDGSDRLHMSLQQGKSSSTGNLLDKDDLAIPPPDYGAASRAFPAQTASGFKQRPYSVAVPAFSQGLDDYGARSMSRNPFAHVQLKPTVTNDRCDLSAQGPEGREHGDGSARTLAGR
Sequence of UniProt Q9UBL3 (Q9UBL3 whole entry, looked up): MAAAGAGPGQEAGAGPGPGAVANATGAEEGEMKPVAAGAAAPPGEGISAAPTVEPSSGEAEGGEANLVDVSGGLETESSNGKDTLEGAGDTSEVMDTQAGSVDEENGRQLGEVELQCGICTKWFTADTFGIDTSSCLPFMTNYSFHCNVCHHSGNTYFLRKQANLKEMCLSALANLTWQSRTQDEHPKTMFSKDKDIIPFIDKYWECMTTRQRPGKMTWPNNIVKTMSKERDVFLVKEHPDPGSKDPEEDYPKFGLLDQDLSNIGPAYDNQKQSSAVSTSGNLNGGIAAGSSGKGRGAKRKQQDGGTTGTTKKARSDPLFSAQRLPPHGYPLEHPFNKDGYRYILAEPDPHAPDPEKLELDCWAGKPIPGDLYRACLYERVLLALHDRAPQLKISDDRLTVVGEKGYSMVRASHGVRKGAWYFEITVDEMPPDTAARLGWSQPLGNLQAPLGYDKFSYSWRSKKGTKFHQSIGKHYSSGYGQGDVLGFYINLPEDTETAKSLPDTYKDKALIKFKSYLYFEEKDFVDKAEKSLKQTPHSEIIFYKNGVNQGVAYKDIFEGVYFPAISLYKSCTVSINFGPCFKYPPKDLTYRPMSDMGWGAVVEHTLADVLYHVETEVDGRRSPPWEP
Sequence of UniProt Q13733 (Q13733 whole entry, looked up): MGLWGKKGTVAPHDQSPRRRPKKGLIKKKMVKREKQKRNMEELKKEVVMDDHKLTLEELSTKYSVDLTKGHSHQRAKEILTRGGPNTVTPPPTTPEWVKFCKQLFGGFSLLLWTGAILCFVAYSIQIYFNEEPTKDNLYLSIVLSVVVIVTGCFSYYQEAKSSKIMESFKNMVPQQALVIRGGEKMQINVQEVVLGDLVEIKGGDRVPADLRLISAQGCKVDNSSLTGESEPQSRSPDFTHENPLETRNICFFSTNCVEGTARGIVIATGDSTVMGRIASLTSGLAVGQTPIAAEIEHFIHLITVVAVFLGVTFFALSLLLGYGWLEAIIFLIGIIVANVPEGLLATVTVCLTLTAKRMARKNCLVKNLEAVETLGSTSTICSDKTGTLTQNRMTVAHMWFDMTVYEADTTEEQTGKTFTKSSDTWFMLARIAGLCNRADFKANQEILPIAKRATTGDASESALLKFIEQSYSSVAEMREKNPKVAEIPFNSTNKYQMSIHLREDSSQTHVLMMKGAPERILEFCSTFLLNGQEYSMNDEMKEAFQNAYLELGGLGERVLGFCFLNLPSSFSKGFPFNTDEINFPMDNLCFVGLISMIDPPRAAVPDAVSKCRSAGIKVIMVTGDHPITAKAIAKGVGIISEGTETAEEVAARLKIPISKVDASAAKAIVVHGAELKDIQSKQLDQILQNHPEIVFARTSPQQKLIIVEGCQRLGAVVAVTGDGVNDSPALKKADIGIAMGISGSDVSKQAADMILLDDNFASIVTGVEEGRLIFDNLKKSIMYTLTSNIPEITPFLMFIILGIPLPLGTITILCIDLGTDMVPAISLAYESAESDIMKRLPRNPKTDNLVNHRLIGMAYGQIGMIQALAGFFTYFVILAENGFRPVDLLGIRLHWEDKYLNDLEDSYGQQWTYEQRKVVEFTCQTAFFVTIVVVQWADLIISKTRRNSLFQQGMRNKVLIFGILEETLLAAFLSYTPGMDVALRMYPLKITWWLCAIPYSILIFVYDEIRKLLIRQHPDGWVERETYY
Sequence of UniProt Q86WA6 (Q86WA6 whole entry, looked up): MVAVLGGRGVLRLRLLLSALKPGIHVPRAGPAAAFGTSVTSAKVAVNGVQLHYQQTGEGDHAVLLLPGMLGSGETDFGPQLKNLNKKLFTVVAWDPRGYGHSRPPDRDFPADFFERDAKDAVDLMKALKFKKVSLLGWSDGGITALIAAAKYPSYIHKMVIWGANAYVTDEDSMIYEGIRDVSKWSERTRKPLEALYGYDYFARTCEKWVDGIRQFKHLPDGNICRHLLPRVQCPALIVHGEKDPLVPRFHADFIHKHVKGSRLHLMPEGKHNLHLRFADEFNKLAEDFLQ
Sequence of UniProt Q07960 (Q07960 whole entry, looked up): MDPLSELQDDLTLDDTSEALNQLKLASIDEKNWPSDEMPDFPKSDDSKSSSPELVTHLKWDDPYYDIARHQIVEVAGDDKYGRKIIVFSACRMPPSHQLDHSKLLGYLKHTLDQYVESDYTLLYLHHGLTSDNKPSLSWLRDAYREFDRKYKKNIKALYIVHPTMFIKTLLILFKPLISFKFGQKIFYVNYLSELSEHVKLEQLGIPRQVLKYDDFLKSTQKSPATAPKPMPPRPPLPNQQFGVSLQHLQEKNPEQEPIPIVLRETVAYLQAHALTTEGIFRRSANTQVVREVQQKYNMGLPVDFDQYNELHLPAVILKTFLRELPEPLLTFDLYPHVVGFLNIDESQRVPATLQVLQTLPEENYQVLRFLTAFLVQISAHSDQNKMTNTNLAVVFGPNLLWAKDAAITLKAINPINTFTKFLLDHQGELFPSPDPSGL
Sequence of UniProt Q13795 (Q13795 whole entry, looked up): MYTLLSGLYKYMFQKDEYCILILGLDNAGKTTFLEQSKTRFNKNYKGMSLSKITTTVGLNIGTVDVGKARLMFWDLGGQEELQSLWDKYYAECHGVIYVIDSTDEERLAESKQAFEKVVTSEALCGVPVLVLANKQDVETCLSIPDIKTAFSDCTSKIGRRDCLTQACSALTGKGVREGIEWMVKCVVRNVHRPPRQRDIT
Sequence of UniProt Q9Y2Y0 (Q9Y2Y0 whole entry, looked up): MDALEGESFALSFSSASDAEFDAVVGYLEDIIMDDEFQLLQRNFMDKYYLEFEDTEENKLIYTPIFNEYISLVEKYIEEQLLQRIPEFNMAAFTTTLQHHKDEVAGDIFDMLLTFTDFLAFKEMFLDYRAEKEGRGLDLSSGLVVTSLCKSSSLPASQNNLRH
Sequence of UniProt P24666 (P24666 whole entry, looked up): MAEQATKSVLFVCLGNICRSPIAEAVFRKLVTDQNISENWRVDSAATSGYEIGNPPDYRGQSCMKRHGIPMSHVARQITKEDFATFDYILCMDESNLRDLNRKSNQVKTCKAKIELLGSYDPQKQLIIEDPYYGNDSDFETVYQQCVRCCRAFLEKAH
Sequence of UniProt O95433 (O95433 whole entry, looked up): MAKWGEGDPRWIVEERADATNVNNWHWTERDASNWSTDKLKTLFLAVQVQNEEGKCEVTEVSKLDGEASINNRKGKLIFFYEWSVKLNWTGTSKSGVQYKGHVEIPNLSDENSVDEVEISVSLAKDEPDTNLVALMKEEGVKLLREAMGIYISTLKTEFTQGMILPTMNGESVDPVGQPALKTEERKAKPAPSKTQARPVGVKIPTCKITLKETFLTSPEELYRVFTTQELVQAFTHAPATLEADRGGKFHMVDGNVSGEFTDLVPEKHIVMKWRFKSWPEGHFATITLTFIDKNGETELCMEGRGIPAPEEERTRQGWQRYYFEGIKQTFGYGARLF
Sequence of UniProt Q10589 (Q10589 whole entry, looked up): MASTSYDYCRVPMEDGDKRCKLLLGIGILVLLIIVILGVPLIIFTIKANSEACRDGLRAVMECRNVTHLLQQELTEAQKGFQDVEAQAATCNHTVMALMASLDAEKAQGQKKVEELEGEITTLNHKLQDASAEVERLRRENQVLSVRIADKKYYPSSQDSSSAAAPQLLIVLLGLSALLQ

Row | Target | log2 fold change [1] | log2 fold change (filanesib) | log2 fold change (zotarolimus) | log2 fold change (idasanutlin) | log2 fold change (alisertib) | log2 fold change [2] | log2 fold change (gefitinib) | log2 fold change [3] | log2 fold change (lapatinib) | log2 fold change (pictilisib)
1 | ATP7B (UniProt P35670) | -0.02 | 0.087 | -0.075 | -0.233 (active) | -0.02 | -0.011 | 0.028 | 0.026 | 0.061 | 0.061
2 | AIP (UniProt O00170) | 0.06 | -0.041 | 0.021 | -0.019 | -0.046 | 0.054 | -0.002 | -0.019 | -0.019 | 0.015
3 | BECN1 (UniProt Q14457) | 0.094 | -0.005 | -0.142 | -0.159 | -0.081 | 0.117 | 0 | -0.045 | 0.008 | 0.086
4 | ALDH18A1 (UniProt P54886) | -0.024 | -0.01 | 0.045 | -0.233 | -0.09 | 0.215 | -0.18 | 0.067 | -0.652 (active) | -0.101
5 | ARFRP1 (UniProt Q13795) | 0.127 | -0.261 (active) | 0.02 | -0.168 | 0.111 | 0.039 | -0.016 | -0.024 | 0.071 | 0.168
6 | ATP1A4 (UniProt Q13733) | 0.042 | 0.006 | 0.006 | 0.063 | -0.083 | 0.003 | 0.057 | -0.024 | -0.01 | 0.016
7 | BPHL (UniProt Q86WA6) | -0.118 | -0.018 | 0.017 | -0.007 | 0.004 | 0.081 | 0.049 | -0.056 | -0.033 | 0.033
8 | ANK2 (UniProt Q01484) | -0.054 | -0.052 | -0.05 | 0.083 | -0.076 | -0.04 | -0.062 | 0.048 | -0.013 | 0.532 (active)
9 | ALG5 (UniProt Q9Y673) | 0 | -0.054 | 0.039 | -0.139 | 0.675 | 0.095 | 0.023 | 0.013 | 0.046 | 0.075
10 | AK6 (UniProt Q9Y3D8) | 0.009 | -0.052 | 0.003 | 0.012 | -0.035 | 0.053 | 0.03 | 0.006 | -0.049 | -0.01
11 | ATRN (UniProt O75882) | -0.243 | -0.037 | 0 | -0.032 | 0.095 | -0.004 | 0.108 | 0.111 | 0.043 | 0.153
12 | AHSA1 (UniProt O95433) | -0.029 | -0.061 | 0.003 | -0.064 | -0.037 | 0.109 | 0.022 | 0.031 | -0.02 | -0.023
13 | BZW1 isoform 3 (UniProt Q7L1Q6) | 0.033 | -0.069 | 0.052 | -0.152 | -0.078 | -0.032 | -0.028 | -0.13 | -0.071 | -0.071
14 | BST2 (UniProt Q10589) | -0.064 | -0.05 | 0.041 | -0.044 | -0.059 | -0.028 | -0.022 | 0.007 | 0.038 | 0.036
15 | ARHGAP1 (UniProt Q07960) | -0.016 | 0.084 | 0.038 | 0.004 | -0.011 | 0.152 | 0.005 | -0.036 | -0.035 | 0.024
16 | BAIAP2 (UniProt Q9UQB8) | 0.014 | -0.029 | -0.016 | -0.003 | 0.008 | -0.131 | -0.026 | -0.024 | 0.036 | 0
17 | BAD (UniProt Q92934) | -0.103 | 0.124 | -0.073 | -0.049 | 0.103 | -0.016 | 0.115 | 0.068 | -0.037 | 0.022
18 | ASNS (UniProt P08243) | 0.027 | -0.073 | -0.002 | -0.021 | -0.027 | 0.02 | -0.032 | 0.034 | -0.017 | 0.019
19 | ATP1A1 (UniProt P05023) | 0.09 | 0.013 | 0.002 | 0.004 | -0.092 | 0.032 | 0.03 | 0.054 | -0.019 | -0.023
20 | AKT2 (UniProt P31751) | 0.008 | -0.056 | -0.01 | -0.121 | -0.041 | 0.008 | -0.012 | -0.231 | 0.04 | 0.044
21 | ACP1 (UniProt P24666) | 0.008 | -0.047 | -0.039 | -0.078 | 0.029 | 0.056 | 0.003 | -0.086 | -0.073 | -0.062
22 | ADPRHL2 (UniProt Q9NX46) | 0.111 | -0.08 | 0.022 | -0.06 | 0.009 | 0.245 (active) | -0.028 | 0.012 | 0.03 | 0.078
23 | ATP11A (UniProt P98196) | -0.027 | 0.036 | 0.011 | 0.004 | 0.23 | 0.026 | 0.057 | 0.015 | -0.033 | 0.007
24 | ARL2BP (UniProt Q9Y2Y0) | 0.287 | -0.061 | 0.062 | -0.012 | -0.074 | -0.049 | 0.028 | 0.02 | -0.025 | 0.098
25 | ABCC5 (UniProt O15440) | -0.026 | 0.001 | -0.02 | 0.017 | -0.026 | 0.053 | 0.089 | -0.05 | 0 | -0.037
26 | BRK1 isoform 2 (UniProt Q8WUW1) | 0.113 | 0.127 | -0.049 | 0.031 | -0.076 | -0.07 | 0.05 | -0.041 | -0.032 | 0.018
27 | BCAP29 isoform 2 (UniProt Q9UHQ4) | -0.033 | -0.047 | -0.022 | 0.027 | -0.023 | -0.1 | 0.035 | 0.035 | -0.009 | -0.027
28 | BZW2 (UniProt Q9Y6E2) | -0.029 | -0.05 | 0.02 | -0.126 | -0.056 | 0.011 | -0.009 | 0.023 | -0.055 | -0.034
29 | ASH2L (UniProt Q9UBL3) | 0.019 | 0.044 | 0.096 | 0.021 | -0.034 | 0.035 | 0.004 | -0.014 | -0.011 | 0.039
30 | ARFGAP1 (UniProt Q8N6T3) | 0.03 | 0.034 | 0.047 | 0.028 | 0.047 | 0 | -0.022 | -0.015 | -0.038 | -0.007
